In the library only some 1.5% were active in any assay of this set; here they are far more common.
IDE cell inh – inhibitors of human insulin-degrading enzyme in cells | P14735 | inhibition, % at 5.59 µM | HEK cells, FAbetaB cleavage, fluorescence polarization | hit rate 0.41% among 320,000;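 active = percent inhibition above the average of all tested compounds plus 3 SD, set per screening campaign, cut at about 16% in these data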;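 note: IDE supplied by intact live HEK cells; FP after avidin binding of uncleaved biotin substrate so inhibition keeps polarization high; 0% = DMSO wells and 100% = 60 µM reference IDE inhibitor Ii1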
Target sequence (P14735 whole entry, looked up): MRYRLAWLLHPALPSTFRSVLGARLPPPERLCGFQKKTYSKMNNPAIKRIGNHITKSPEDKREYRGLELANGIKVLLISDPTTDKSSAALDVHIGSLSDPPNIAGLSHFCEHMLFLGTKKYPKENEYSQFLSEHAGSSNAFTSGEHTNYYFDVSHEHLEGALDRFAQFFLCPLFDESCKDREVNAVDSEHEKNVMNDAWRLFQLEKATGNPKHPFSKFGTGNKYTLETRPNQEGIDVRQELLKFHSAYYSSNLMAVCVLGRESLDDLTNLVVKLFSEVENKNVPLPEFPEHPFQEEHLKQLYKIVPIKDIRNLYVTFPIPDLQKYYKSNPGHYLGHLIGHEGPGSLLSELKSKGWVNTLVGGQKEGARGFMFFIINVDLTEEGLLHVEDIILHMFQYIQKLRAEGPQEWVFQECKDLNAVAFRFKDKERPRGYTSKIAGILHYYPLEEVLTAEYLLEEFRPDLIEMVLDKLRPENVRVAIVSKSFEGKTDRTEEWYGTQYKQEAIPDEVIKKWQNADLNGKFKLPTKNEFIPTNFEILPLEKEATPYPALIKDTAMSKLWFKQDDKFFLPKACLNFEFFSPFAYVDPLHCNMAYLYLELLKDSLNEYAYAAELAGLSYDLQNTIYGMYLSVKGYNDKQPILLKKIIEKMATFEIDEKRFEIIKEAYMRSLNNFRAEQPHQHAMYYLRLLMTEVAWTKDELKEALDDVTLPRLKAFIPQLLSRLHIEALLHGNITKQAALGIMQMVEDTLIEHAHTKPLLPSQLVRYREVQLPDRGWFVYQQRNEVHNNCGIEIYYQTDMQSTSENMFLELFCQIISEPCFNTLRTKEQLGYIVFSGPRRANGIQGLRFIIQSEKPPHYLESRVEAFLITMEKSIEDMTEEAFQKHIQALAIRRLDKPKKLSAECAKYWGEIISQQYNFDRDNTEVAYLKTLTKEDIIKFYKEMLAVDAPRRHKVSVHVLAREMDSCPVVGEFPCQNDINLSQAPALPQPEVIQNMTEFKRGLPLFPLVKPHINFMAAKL
MCL1 BIM primary – disrupts human MCL1 binding to BIM-BH3 peptide | inhibition, % at 10.9 µM | AID 2057 | GST-MCL1 / FITC-Bim-BH3 fluorescence polarization | hit rate 0.68% among 320,000;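 active = inhibition above the mean inhibition of all tested compounds plus 3 SD, set per campaign, cut at about 40% in these data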;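 note: 0% = DMSO wells and 100% = unlabeled Bim-BH3 peptide control; higher means more loss of mP so more displacement of Bim peptide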
MEX-5 binding – C. elegans MEX-5 TCR-2 RNA binding activity | activity score (negative = inhibition of binding), % at 10 µM | hit rate 0.38% among 300,000 | MEX-5/FITC-TCR2 RNA binding, fluorescence polarization; stronger effect = lower value | Q9XUB2;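 active = inhibition past about -25% in most replicates, and total fluorescence under double the plate's negative control median, limit read from the data; inconclusive = replicates evenly split on the limit, or fluorescence at least double controls; inactive = too little inhibition in most replicates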;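 note: 0% = DMSO and -100% = 5 µM competing unlabeled TCR2 RNA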
IDE cell activ – boosts human insulin-degrading enzyme activity in HEK cells; hit rate 0.073% among 340,000; AID 493087; P14735; FAbeta-B cleavage, fluorescence polarization; 0% vehicle, 100% cell-free pure enzyme wells; activation, % at 5.96 µM;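 active = activation above the mean of all tested compounds plus 3 SD, set per screening campaign, cut at about 17% in these data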
Bcl-xL primary – blocks human Bcl-xL binding to Bim BH3 peptide. AID 2129. hit rate 0.7% among 320,000. inhibition, % at 10.9 µM. GST-Bcl-xL / FITC-Bim BH3 peptide fluorescence polarization. Q07817;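 active = inhibition above the mean of all tested compounds plus 3 SD, cutoff set per campaign, cut at about 30% in these data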;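 note: 0% = DMSO wells and 100% = unlabeled Bim-BH3 peptide competitor; inhibitors lower millipolarization by displacing the labeled peptide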
GLD-1 TGE inh – GLD-1-TGE RNA interaction inhibition (C. elegans). Q17339. inhibition, % at 5.96 µM. hit rate 0.44% among 320,000. purified GLD-1 + fluorescein TGE RNA, fluorescence polarization;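 active = percent inhibition above a per-plate cutoff, the plate mean of test compounds plus 3 SD, cut at about 30% in these data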;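 note: 0% = DMSO wells with GLD-1 and probe and 100% = wells lacking GLD-1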
* = called active by the depositor; ? = inconclusive; · = not tested or not shown.

SMILES | IDE cell inh | MCL1 BIM primary | MEX-5 binding | IDE cell activ | Bcl-xL primary | GLD-1 TGE inh
CC(=O)Nc1ccc(S(=O)(=O)NCCc2ccccn2)cc1 | 0.8 | -0.3 | 1.4 | 18.3* | 1.6 | 2.4
N#Cc1ccccc1OCC(=O)NNC(=O)CNC(=O)c1ccc(Br)o1 | 2.4 | · | · | 6.2 | · | 7.4
COc1cc(/C=C/C(=O)O)cc(S(=O)(=O)N2CCc3ccccc3C2)c1OC | 2.3 | -2.2 | -0.3 | 1.6 | 0.0 | -1.4
Cc1ccccc1S(=O)(=O)Cc1ccc(C(=O)NCc2ccc(F)cc2)o1 | 2.8 | 2.3 | 0.3 | 0.4 | -0.1 | 9.0
COc1ccc(C(C[N+](=O)[O-])C2(c3ccc(OC)c(OC)c3)C(=O)c3ccccc3C2=O)cc1 (stereo not given) | 16.3* | 5.4 | 1.8 | -9.2 | 6.2 | 0.4
CC(C)(C)OC(=O)N1CCN(c2ccc(NC(=O)c3ccco3)cc2)CC1 | · | · | 1.3 | 2.6 | · | ·
O=C(NCCOc1ccccc1F)C1CCC(=O)N(CCc2cccc(F)c2)C1 (stereo not given) | 2.4 | 2.1 | 1.0 | 2.0 | 4.2 | -5.5
O=C1c2ccc(-c3ccc4c(c3)C(=O)N(CCCO)C4=O)cc2C(=O)N1CCCO | -11.6 | 3.8 | -2.1 | -1.0 | 6.0 | -3.2
O=C1c2ccccc2C(=O)c2[nH]c(=O)[nH]c21 | -0.2 | 26.6 | -55.4* | 4.5 | 16.7 | 4.8
CC1CN(C(=O)CCC(=O)N2CCCCC2)c2ccccc2O1 (stereo not given) | 0.2 | 3.9 | 0.3 | -2.0 | 3.1 | 6.4
COc1ccc(C2C(C#N)=C(N)Oc3c2oc(CO)cc3=O)cc1 (stereo not given) | -2.0 | -0.5 | -1.4 | 6.8 | -1.5 | 5.9
COc1ccc(OC)c(/C=c2\sc3nc(-c4cccs4)nn3c2=O)c1 | 0.8 | -30.1 | -51.5* | 5.8 | -13.1 | -12.1
Nc1c(C(=O)N/N=C/c2cccnc2)oc2nc(-c3ccccc3)cc(-c3ccco3)c12 | 5.1 | -37.7 | -36.6* | · | -21.8 | -26.6
O=C1C2CC=C(Cl)CC2C(=O)N1CN(Cc1ccco1)CN1C(=O)C2CC=C(Cl)CC2C1=O (stereo not given) | -4.5 | 51.4* | -11.4 | -1.6 | 45.2* | 44.3*
CC(C)(C)OC(=O)NCCCC1=CC2=CC(=O)C(C)(O)C(=O)C2=CO1 (stereo not given) | -1.9 | 36.6 | -20.0 | · | 33.7* | 25.9
CCCn1c(SCC(=O)NC2CCC(C)CC2)n[nH]c1=O (stereo not given) | 2.0 | 47.8* | · | 2.9 | 40.9* | 10.5
CC1(C)N([O-])c2cc([N+](=O)[O-])ccc2[N+]1=O | -4.3 | 45.4* | · | · | 34.9* | 7.7
O=C(Cn1cc(F)c(=O)[nH]c1=O)NCCO | -4.6 | 1.6 | 1.6 | -1.0 | 4.9 | 3.6
OCCCNC(=S)Nc1ccc2nc(-c3ccccn3)c(-c3ccccn3)nc2c1 | 3.3 | 43.4* | -7.1 | 0.3 | 45.7* | 30.5
CN(Cc1ccc(F)cc1)C(=O)c1ccc(NC(=O)CC2SC(N3CCCC3)=NC2=O)cc1 (stereo not given) | 0.3 | 2.2 | -2.3 | 6.9 | 3.4 | -1.3
COc1ccc(C2=CC3=C(Br)C(=O)C(C)(OC(=O)C4CCCC4)C(=O)C3=CO2)cc1 (stereo not given) | 2.1 | 42.2* | ? | -2.1 | 31.1* | 8.7
CCC(C)[C@H](NC(=O)Nc1cccc(Br)c1)C(=O)OC (stereo not given in full) | 4.8 | -3.3 | -1.7 | 1.7 | 4.0 | 0.8
N#CC1=C(N)C2=C(N3CCCCC3)CCCC2C1(C#N)C#N (stereo not given) | 2.0 | 34.9 | -44.0* | -3.5 | 25.4 | 18.1
CCCCC1=CC2=CC(=O)C(C)(OC(=O)C3CCCC3)C(=O)C2=CO1 (stereo not given) | 1.4 | 31.7 | -10.1 | 1.1 | 11.2 | 36.2*
Cc1ccc2ccc(C(Nc3ccccn3)c3ccccc3)c(O)c2n1 (stereo not given) | 3.2 | 7.9 | 0.0 | 6.7 | 8.7 | -2.3
SMILES | IDE cell inh | MCL1 BIM primary | MEX-5 binding | IDE cell activ | Bcl-xL primary | GLD-1 TGE inh
CCOc1ccccc1NC(=O)C(OC(=O)c1cnccn1)c1ccccc1 (stereo not given) | -6.2 | -1.6 | -0.1 | -1.6 | -1.4 | 5.9
CN(CC(=O)Nc1ccc(F)cc1)C(=O)c1ccc(OCc2ccccc2)cc1 | · | · | · | 1.2 | · | ·
CCOC(=O)/C(=C/c1ccc(N2CCC(c3ccccc3)=N2)cc1)C(C)=O | · | · | -33.5* | -17.9 | · | ·
CC1(c2ccc3c(c2)OCCO3)NC(=O)N(CC(=O)Nc2c(F)cccc2F)C1=O (stereo not given) | 0.1 | -11.2 | · | 1.6 | -3.8 | 7.0
N#CC1=C(N)C(C#N)(C#N)C(c2cccnc2)C2COCC=C12 (stereo not given) | 2.0 | 27.9 | -26.0* | 1.1 | 26.5 | 22.9
CCCCN(C)C1=CC2=CC(=C(C#N)C#N)CCC2CC1 (stereo not given) | -13.5 | 18.0 | ? | 45.6* | 38.6* | 14.8
CC(C)c1ccc(C2C(C#N)=C(N)N3C(=C2C#N)Sc2ccccc23)cc1 (stereo not given) | 4.3 | -5.5 | -120.4* | · | -1.6 | -9.5
COC(=O)CCCC1=CC2=C(c3ccccc3)C(=O)C(C)(OC(=O)C3CCCC3)C(=O)C2=CN1C1CCCC1 (stereo not given) | 2.0 | 15.4 | -0.8 | 4.2 | 11.7 | 9.5
Cc1n[nH]c(=S)c2nn(-c3cccc(Cl)c3)c(C)c12 | · | · | -31.6* | · | · | ·
CN(CCC1CCOCC1)C(=O)C1CCC(=O)N(CCc2cccc(F)c2)C1 (stereo not given) | 7.0 | 1.6 | -3.2 | 1.9 | 1.5 | 6.1
Cc1ccc(Cl)c2c1=NC(=O)C=2c1[nH]c(=S)[nH]c1O | 0.7 | 6.4 | -45.1* | 2.5 | 9.0 | -12.6
COc1cccc(CN2C(=O)C(C)N(C(=O)c3ccccc3)c3ccccc32)c1 (stereo not given) | -0.8 | 11.2 | 2.5 | 2.1 | 5.9 | -0.6
NC(=O)/C(=C/c1ccco1)NC(=O)c1ccc(Br)o1 | 0.0 | 40.2* | -14.0 | 2.8 | 39.2* | 23.6
COc1ccccc1C(=O)Nc1ccnn1C1CCN(C2CCSCC2)CC1 | 5.5 | 41.6* | -2.6 | -1.7 | 42.2* | 19.6
Cc1[nH][nH]c(=O)c1C(c1ccc(O)c([N+](=O)[O-])c1)c1c(C)[nH][nH]c1=O | 9.2 | 7.3 | -48.4* | 0.2 | 7.2 | -0.8
CC1CCC2(CC1)NC(=O)N(CC(=O)N1c3ccccc3CC1C)C2=O (stereo not given) | 2.9 | · | · | 3.3 | · | 2.1
COc1ccccc1Nc1cc2cc(Br)ccc2c(=O)[nH]1 | -5.4 | -3.9 | -0.8 | 2.2 | 7.4 | 1.9
CCC1(CC)NC(=O)N(CC(=O)OCc2nc3cc(C(=O)OC)ccc3c(=O)[nH]2)C1=O | -0.8 | 4.0 | · | 3.5 | 0.9 | 6.7
O=C(O)CCC(=O)NN1C(=O)c2ccccc2NC1c1ccc(F)cc1 (stereo not given) | 0.4 | -2.0 | -2.1 | -0.5 | 4.8 | 2.4
COC(=O)CN1C(=O)S/C(=C/c2ccc(N3CCCCC3)o2)C1=O | 3.2 | -225.0 | ? | -141.8 | -123.7 | -134.9
CN(C(=S)NC(=O)c1ccccc1)c1c(N)n(Cc2ccccc2)c(=O)[nH]c1=O | -3.6 | 7.1 | -0.7 | 6.6 | 6.9 | -3.0
Cn1c(=O)c(C(=O)CN2CCc3ccccc32)c(N)n(Cc2ccccc2)c1=O | 4.1 | 22.2 | -1.1 | -20.2 | 18.1 | 6.5
